Compound activity from PubChem BioAssay.
Marburg entry inh = inhibitors of Marburg virus binding or cell entry. Marburg virus pseudotyped entry inhibition, cell reporter. Potency, µM (highest dose often 37.8 µM), actives largely listed as inhibitors. actives 1.8% (n = 300,000); calls by dose curve; tested in HEK293 cells
HCV inhibitor = blocks hepatitis C virus | Huh7.5.1 HCVcc-Cre infection, luciferase reporter, 44 h | Potency, µM (top dose mostly 41.8 µM), usual class: inhibitors | actives 3.4% (n = 340,000) | AID 651820; active means well fitted inhibition curve with a large enough effect; inconclusive means small, poorly fitted or top-dose-only effect, or another doubt; inactive means no such curve, though single readings can be large or run the other way
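Luciferase read-out (15 sec integration) after a 15 min room-temperature substrate step quantifies HCVcc-Cre infection. Cells, 1,000 per well, had compound added 4 h post-plating, then virus at ~0.5 moi, and were cultured 44 h.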
Lassa entry inh = blocks Lassa virus binding to or entry into cells; Lassa virus pseudotype entry inhibition, cell reporter; Potency, µM (highest dose often 37.9 µM), hits mostly inhibitors; actives 1.2% (n = 300,000); AID 540256; calls by dose curve; tested in HEK293 cells; further: nearly all actives have a fitted effect of over 50% in size
HCMV antiviral = human cytomegalovirus inhibition | HFF cells, HCMV-luciferase reporter, 72 h; active compounds read low | AID 1259415 | activity change, negative = inhibition, % at 57.5 µM | actives 4.5% (n = 410,000); in the data active means activity change below about -60%; inconclusive means no clear call, values can overlap the other calls; inactive means above about -39%
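Two-dose cell screen: HFF monolayers treated with compounds and infected with luciferase-expressing HCMV at 1 PFU/cell, 72 h at 37C, then lysed for luciferase measurement.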
FMDV antiviral = blocks foot and mouth disease virus. FMDV antiviral cell-based qHTS. actives 1.2% (n = 410,000). Potency, µM (doses to about 57.9 µM), actives largely listed as inhibitors; calls by dose curve; tested in HEK293T cells; further: read-out not given here; nearly all actives have a fitted effect of over 45% in size
Hits are given with their value; i = inactive; ? = inconclusive; nt = not tested or not shown; ! = a repeat was not active. In the library only some 7.9% were active in any assay of this set; here they are far more common.

SMILES	Marburg entry inh	HCV inhibitor	Lassa entry inh	HCMV antiviral	FMDV antiviral
C=CCC[C@H](Cc1ccc(F)cc1)C(=O)OC[C@@H](NC(=O)[C@@H](CC=C)CC(=O)N[C@@H](CO)Cc1ccccc1)C(C)(C)C	nt	22µM	nt	i	i
CCOc1ccc(CN2CCN(CC3=Cc4cccc(OC)c4OC3)CC2CCO)cc1 (stereo not drawn)	nt	10µM	nt	i	?
O=C(c1cccs1)N1CCCC(N2CCN(c3cccc(C(F)(F)F)c3)CC2)C1 (stereo not drawn)	i	?	?	i	?
S=C(NCCc1ccccc1)Nc1ccc(Cl)cc1	i	?	i	-79	i
CN(Cc1ccc(-n2cccn2)cc1)C(=O)c1cnn2c1NC(c1ccco1)CC2C(F)(F)F (stereo not drawn)	?	11µM	?	i	25µM
Cc1ccccc1OCC(=O)NCC(c1ccc(Cl)cc1)N1CCCCC1 (stereo not drawn)	?	nt	i	i	i
CC1CCCN(S(=O)(=O)c2cc(C(=O)NCc3ccccc3Cl)n(C)c2)C1 (stereo not drawn)	nt	nt	i	i	i
O=C1OC(c2cccs2)=N/C1=C\c1ccc(-c2cccc(Cl)c2)o1	i	i	i	i	i
CCOC(=O)c1cnc2cc(C(F)(F)F)ccc2c1N1CCN(c2cccc(Cl)c2)CC1	i	nt	i	i	i
CCN1CCOC(=O)C1CC(=O)Nc1cc(C)ccc1OC (stereo not drawn)	i	nt	i	i	i
Cc1cc(Br)c(NC(=O)CCl)c(Br)c1	?	i	i	-66	?
Cc1ccc(NC(=O)c2cnc(SCC(=O)N3CCCc4ccccc43)n(C)c2=O)cc1	nt	nt	i	?	i
O=C(c1cccs1)N(Cc1ccc(Cl)cc1)C1CCS(=O)(=O)C1 (stereo not drawn)	i	i	?	i	i
O=c1nc(Nc2ccc(OCc3ccccc3)cc2)sc2ncccc12	?	i	?	-87.8	i
COc1ccc(NS(=O)(=O)c2ccc3c(c2)oc(=O)n3C)c(OC)c1	i	i	nt	i	i
CCN(CC)CCOC(=O)c1cc(Cl)c(N)cc1OC	12.6µM!	4.47µM	?	i	i
COc1ccc(-n2ccnc(NCc3ccc(Cl)cc3)c2=O)cc1	nt	nt	i	i	?
CC(C)(C)c1cc(OC(=O)C2CCCC2)ccc1O	i	i	i	i	i
COc1ccc(-c2csc(N3C(=O)C4C5c6ccccc6C(c6ccccc65)C4C3=O)n2)cc1 (stereo not drawn)	i	i	i	-62.4	i
CCCc1ccc(-c2ccc(/C=C/C(=O)O)cc2)nc1	0.23µM	i	0.46µM	?	i
COc1ccc(-c2cc(C(=O)OCC(=O)Nc3cc(C)on3)c3ccccc3n2)cc1OC	i	i	i	i	?
C=CCc1cccc(C=NNC(=O)CN2CCN(Cc3ccccc3)CC2)c1O	?	nt	11.6µM	nt	nt
Cc1cc(-n2c(C)cc(C(=O)COc3ccccc3[N+](=O)[O-])c2C)no1	i	i	i	i	i
COc1ccc(COC(=O)NN=C2C[C@@H](O)[C@@H](O)[C@@H]3[C@H]4C(=O)N(c5ccc(F)cc5F)C(=O)[C@@H]4CC[C@H]23)cc1	?	nt	2.8µM	nt	nt
Cc1ccc(S(=O)(=O)Nc2ccc(O)c3ncccc23)cc1	nt	?	nt	i	i
SMILES	Marburg entry inh	HCV inhibitor	Lassa entry inh	HCMV antiviral	FMDV antiviral
CC(=O)c1cccc(NC(=O)NC2CCCc3ccccc32)c1 (stereo not drawn)	nt	?	nt	-70	i
c1coc(CNc2ncnc3sc4c(c23)CCCCC4)c1	i	?	i	i	?
COCc1nnc(NC(=O)c2ccc(S(=O)(=O)N3CCCCCC3)cc2)o1	i	i	i	i	i
CCCCn1nc(C(=O)Nc2ccc3c(c2)OCCO3)c2ccccc2c1=O	nt	?	nt	-69	i
Cc1csc(SCC(=O)Nc2cccc(C)c2C)n1	i	i	i	-64	i
C/C(N)=C(/C#N)C(=O)CSc1nc2cc(Cl)ccc2c(=O)n1Cc1ccco1	i	14.1µM	?	?	i
C=CCNCC(=O)N1N=C(c2ccc3ccccc3c2)CC1c1ccc(OC)cc1 (stereo not drawn)	8.9µM	?	i	i	i
Cc1ccc(S(=O)(=O)N2CCCc3cc(NS(=O)(=O)c4cc(F)ccc4F)ccc32)cc1	nt	nt	?	i	i
CCCCN(Cc1cc2ccccc2[nH]c1=O)C(=O)c1cccc(Cl)c1	i	nt	i	i	?
CC(C)N(C(=O)[C@H]1C[C@H](CC(=O)NCCCN(C)C)C(=O)N2CCc3c([nH]c4cc(-c5ccco5)ccc34)[C@]12C)C(C)C	nt	8.9µM	nt	i	i
Cc1ccc(-c2nn(-c3ccccc3)cc2/C=N/NC(=O)CSc2nnc(C)n2-c2ccccc2)cc1	i	14µM	?	i	i
Oc1c(C(c2ccccc2)N2CCC3(CC2)OCCO3)sc2nc(-c3ccco3)nn12 (stereo not drawn)	nt	nt	i	i	i
CC1(C)CC(=O)C2=C(C1)O[C@@]1(CCCCN3C(=O)c4ccccc4C3=O)Cc3ccccc3[C@H]2O1	i	nt	nt	nt	nt
Cc1cc(C)c(-c2noc(C(=O)OC(C)(C)C)c2C(=O)OC(C)(C)C)c(C)c1	i	i	i	i	?
CCN(CC)S(=O)(=O)c1ccc(/C=C/C(=O)Nc2ccc(N3CCOCC3)cc2)cc1	i	12.6µM	nt	-83.2	?
COc1ccc(OC)c(-c2csc(NC(=O)CSc3ccc(Br)cc3)n2)c1	i	?	7.94µM	i	i
COc1ccc2c(c1)C13CCCCC1C(C2)N(C)CC3 (stereo not drawn)	11.2µM	nt	?	nt	nt
O=C(CN1C(=O)c2ccccc2C1=O)c1ccccc1	i	i	i	i	i
CCOC(=O)CSCC(=O)N1N=C(c2cccs2)CC1c1ccc(F)cc1 (stereo not drawn)	i	i	i	?	i
O=C(Cc1ccc(Cl)cc1)Nc1cccc(S(=O)(=O)Nc2ccccc2F)c1	i	i	?	i	i
O=C(CN1C(=O)COc2ccc(S(=O)(=O)NC3CCCC3)cc21)Nc1ccc(Cl)cc1F	nt	nt	i	i	i
